Source: PubChem BioAssay AID1259343 (VanderVen Lab, College of Veterinary Medicine, Cornell …, 2017)
About 2,900 (47%) of roughly 6,200 compounds were called active. Rule as the data show it: active = inhibition above about 50%; inactive = the rest. The set was probably picked from earlier hits. Some of the results follow.

Assay: Mycobacterium tuberculosis growth inhibition, primary screen (AID 1259343)
Conditions: inhibition: at 10 µM, stronger effect = higher value; outcome: 10 uM

Row | Compound | inhibition
1 | CNc1ncc(CN(C)c2nccc(CCC(F)(F)F)n2)cn1 | 55.3% (active)
2 | CCCCn1c(C2CCCCC2)nc2oc3ccccc3c(=O)c2c1=O | -33.2% (inactive)
3 | Cc1cc(OCC2CN(C(=O)COCc3ccccc3)CCO2)ccc1Cl (stereo not drawn) | 50.5% (active)
4 | CCOc1ccc(CSc2n[nH]c(-c3ccccn3)n2)nc1 | 99.6% (active)
5 | CCCCCCCCc1nnc(N)s1 | 89.3% (active)
6 | CCOC(=O)c1nn(-c2ccc(C)cc2)c(=O)cc1N1CCN(c2ccccc2OC)CC1 | 38.5% (inactive)
7 | O=C(NCc1cc(Br)cs1)c1ccc(Cl)o1 | 37.9% (inactive)
8 | Cc1c(-c2ccccc2)[nH]c2c(CNc3nccc(N)n3)cc(Cl)cc12 | 25.5% (inactive)
9 | COCC(Nc1ncc(Br)cn1)c1ccc(C)o1 (stereo not drawn) | 38.8% (inactive)
10 | COc1cccc(C(=O)Nc2ccc(Oc3ccc(F)cc3)nc2)c1OC | 45% (inactive)
11 | O=c1[nH]c(=S)[nH]c2sccc12 | -6.61% (inactive)
12 | Cc1ccc(COc2ccc3c(C4CC4)noc3n2)cc1 | 46.7% (inactive)
13 | CCC(=O)NCC1CN(c2ccc(OC)cc2)C(=O)O1 (stereo not drawn) | 83% (active)
14 | O=C(CCC1CCCCC1)Nc1ccc(-n2cccn2)cc1 | 37.5% (inactive)
15 | O=C(NCc1ccc(Oc2ccc(F)cc2)cc1)C1CC=CCC1 (stereo not drawn) | 88.9% (active)
16 | COc1ccc(Oc2ccc3c(C4CC4)noc3n2)c(F)c1 | 61.2% (active)
17 | CCOc1ccccc1OCCOc1ccccc1F | 88.9% (active)
18 | Cc1ccc(C2(CCN)CCOC(C(C)C)C2)cc1 (stereo not drawn) | 80.7% (active)
19 | Cc1c2c(nc3cc4c(cc13)OCO4)CCc1ccccc1-2 | 76.4% (active)
20 | CN(C(=O)c1cc(Cl)sc1Cl)c1ccc(-c2onc3c2CCc2ccccc2-3)cc1 | 35.5% (inactive)
21 | O=C(NCc1ccc(Cl)cc1)c1c(O)nc2ccccn2c1=O | 25.1% (inactive)
22 | Fc1ccccc1Cn1nnc(-c2ccc(Br)cc2)n1 | 94.7% (active)
23 | Cc1cc(NC(=O)c2csc(-c3ccc(Cl)cc3)n2)n[nH]1 | 74.4% (active)
24 | CCN(CC)c1ccc(/C=C2\SC(=S)N(NC(=O)c3ccc(OC)cc3)C2=O)cc1 | 8.8% (inactive)
25 | COc1cc(C=Cc2ccc3ccccc3n2)cc(Br)c1O | 73.5% (active)
26 | COC(=O)C(C)Sc1nc2c(c(=O)n(C)c(=O)n2C)n1CCC(C)C (stereo not drawn) | 26.7% (inactive)
27 | CCc1ccc(-c2csc(N)n2)s1 | 76.7% (active)

Row | Compound | inhibition
28 | COc1cccc(CNC(=O)c2ccc(-c3ccc(F)cc3)s2)c1 | inactive
29 | COc1ccc(CN2CCN(c3ccc(Oc4ccccc4)cc3)C(=O)C2C)cc1 (stereo not drawn) | 28.7% (inactive)
30 | O=C(O)c1ccc2c(c1)CCN2C(=O)c1cnn(-c2ccccc2)c1 | 15.4% (inactive)
31 | Cc1ccccc1C1CC(N(C(=O)c2ccc(Br)cc2)C2CC2)C1 (stereo not drawn) | 82.4% (active)
32 | NC(=O)CSc1ccc(-c2cccc(CN3CCOCC3)c2)cc1 | 54.4% (active)
33 | CC1Cc2cc(-c3cc(CC(=O)NCCC4=CCCCC4)no3)ccc2O1 (stereo not drawn) | 73.2% (active)
34 | COc1cccc2c1OCCCN(Cc1nc(Cc3ccccc3Cl)no1)C2 | 14.3% (inactive)
35 | CCN(C(=O)c1cccc(Br)c1C)c1ccccc1 | -6.9% (inactive)
36 | COc1ccc(OCCCCOc2ccccc2OC)cc1 | 97.5% (active)
37 | C=CCN=c1scc(-c2ccc(OC(F)F)cc2)n1N=C(C)c1ccc2c(c1)OCCO2 | 87% (active)
38 | Ic1ccc(Nc2nc3nonc3nc2NCc2ccco2)cc1 | 101% (active)
39 | CN(C)c1cc[n+](Cc2c(Cl)cccc2Cl)cc1 | 21.9% (inactive)
40 | CN(Cc1csc(-c2ccccc2)n1)Cc1nc(Cc2cccc(F)c2)no1 | 90.6% (active)
41 | Cc1occc1C(=O)N1CCCC(C(=O)c2ccc(Oc3ccccc3)cc2)C1 (stereo not drawn) | 17% (inactive)
42 | OC1(c2cccs2)C[N+]2=C(SCC2)N1c1ccccc1 (stereo not drawn) | -3.48% (inactive)
43 | Cc1cc(C)c2sc(NCC(C)C)nc2c1 | 13.6% (inactive)
44 | CCc1c(C)nc(-c2ccc(OC)cc2)nc1N1CCNCC1 | 42.7% (inactive)
45 | CCCC1C=CCN1C(=O)c1cc(COc2ccc3c(c2)OCO3)[nH]n1 (stereo not drawn) | 31.8% (inactive)
46 | COCC(=O)Nc1ccc(-c2cc(OC)cc(OC)c2)cc1 | 88.7% (active)
47 | CCc1ccc(Nc2nnc(SCC(N)=O)s2)cc1 | 36.7% (inactive)
48 | COc1ccc(OCCSCc2nc3sc4c(c3c(=O)[nH]2)CCC(C)C4)cc1 (stereo not drawn) | 54.4% (active)
49 | O=C(NC12CC3CC(CC(C3)C1)C2)c1cccs1 | 98.1% (active)
50 | COc1cccc(OCCCOc2ccc([N+](=O)[O-])cc2)c1 | 27.9% (inactive)
51 | COC(=O)c1ccc(CSc2ncnc3c2nnn3Cc2ccc(F)cc2)o1 | 3.1% (inactive)
52 | CN(C)C(=S)SSC(=S)N(C)C | 102% (active)
53 | Cc1ccc(-c2cc(C(=O)N3CCCC3C3CCCC3)n[nH]2)s1 (stereo not drawn) | 31.1% (inactive)
